The campaign covered roughly 220,000 compounds. About 2,000 (0.91%) were called active. About 2% were inconclusive and are not listed. A selection follows. Measured potencies and affinities stand elsewhere. A number with no mark means an inactive call. Rule as the data show it: inconclusive = inhibition above about 80% without an active follow-up result; inactive = below that; test concentration not stated here.
Assay: M. tuberculosis H37Rv growth inhibitors, H37Rv strain (AID 1626);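 also: bacteria incubated seven days before Alamar blue readout; 0% = bacteria only wells and 100% = bacteria with antibiotic wells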
Conditions: stronger effect = higher value, concentration not given here
With O=C(COC(=O)c1cccc2ccccc12)NCC1CCCO1 (configuration not stated) the inhibition was -2.85%. For CCn1cc(C2C3=C(CC(C)(C)CC3=O)N(c3ccccc3)C3=C2C(=O)CC(C)(C)C3)c(C)n1, the inhibition was -3.23%. CCC1=C(OC(=O)N(CC)CC)N2C(=O)OC(=NCCOC)[C@]2(Cc2ccccc2)[C@H]2C1=CC[C@H]1C(=O)NC(=O)[C@H]12 gave an inhibition of 10.1%. Work on O=C(NC1CCCCC1)c1nn2c(C(F)(F)F)cc(-c3ccco3)nc2c1Br yielded an inhibition of 1.53%. COCCn1c(SCC(=O)Nc2ccccc2OC)nc2c(oc3ccccc32)c1=O gave an inhibition of 3.65%. Compound COc1ccc(SCCC(=O)NCc2ccncc2)cc1 has an inhibition of -7.49%. In the case of Cc1cccc(N2CCN(C(=O)c3cccc(N4C(=O)C5CC=CC(C)C5C4=O)c3)CC2)c1C (configuration not stated), the inhibition is reported as -7%. COc1ccc(C2C(C(=O)Nc3ccc(F)cc3)=C(C)Nc3nc(CCCO)nn32)cc1 (configuration not stated) gave an inhibition of -9.75%. For CCc1ccc2c(c1)C(=O)c1ccccc1C2=O, the inhibition was 7.07%. For Nc1ccc2c(c1)CCC2=O, the inhibition was -8.13%. For Cc1ccc(-c2ccc3c(c2)S(=O)(=O)c2ccccc2C3=O)cc1, the inhibition was -4.26%. Compound Nc1ccc2c(c1)CC(=O)c1ccccc1S2 has an inhibition of 9.71%. O=C1c2ccccc2-c2nnc(-c3ccccc3)cc21 showed an inhibition of -2.39%. CC(C)(C)c1ccc2c(c1)C(=O)c1ccccc1C2=O showed an inhibition of 7.48%. O=C(OCC(=O)N1CCN(C(=O)c2ccco2)CC1)c1cccc(S(=O)(=O)N2CCc3ccccc32)c1 gave an inhibition of 2.78%. Compound CC(C)C(=O)N1CCN(c2ccc([N+](=O)[O-])cc2Cl)CC1 has an inhibition of 0.58%. With COc1ccc(/C=N/NC(=O)C(C)n2nnc3ccccc32)cc1OC (configuration not stated) the inhibition was -3.28%. C=CCN1C(=O)C(Cc2ccc(OC)cc2)S/C1=N\N=C\c1cccs1 (configuration not stated) showed an inhibition of -5.41%. In the case of COc1ccc(OC)c(C(=O)c2ccc(C(=O)N3CCCCC3)cc2)c1, the inhibition is reported as -2.08%. For Cc1cccc2c1NC(=O)/C2=C\C(=O)c1cccs1, the inhibition was 12.6%. In the case of CCc1ccc2c(c1)C(O)(CC(=O)c1cccs1)C(=O)N2 (configuration not stated), the inhibition is reported as 3.05%. For O=C(/C=C1\C(=O)Nc2ccccc21)/C=C1\C(=O)Nc2ccccc21, the inhibition was 9.02%. For Cc1cc(Br)c2c(c1)/C(=C/C(=O)c1cccs1)C(=O)N2, the inhibition was 79.9%. Work on Cn1c(N)c(C(=O)COC(=O)C2CC(=O)N(Cc3ccccc3)C2)c(=O)n(C)c1=O (configuration not stated) yielded an inhibition of 0.39%. For CC(C)(C)Nc1nc(SCC(=O)Nc2ccccc2)nc(N2CCOCC2)n1, the inhibition was -1.07%. O=C(Nc1ccccc1)c1ccn[nH]1 showed an inhibition of -7.96%. For COc1ccccc1CNc1ncnc2cc(Cl)ccc12, the inhibition was -2.22%. For CC(C)N1CCC(N2CCN(C/C=C/c3ccccc3)CC2CCO)CC1 (configuration not stated), the inhibition was -1.35%. For Cc1ccc(C(c2nnnn2C(C)(C)C)N2CCN(C3CCCC3)CC2)cc1 (configuration not stated), the inhibition was -4.57%. With Cc1cc(C)c(-c2cc(NC(=O)CSc3nncn3C)n(-c3ccccc3)n2)cc1C the inhibition was 5.63%. Compound CCOC(=O)C1=C(CC)Nc2ccccc2N=C1NC(=O)Nc1ccccc1OC has an inhibition of 5.38%. CCOC(=O)C1=C(CC)Nc2ccccc2N=C1NC(=O)c1cc(S(=O)(=O)N(C)C)ccc1Cl gave an inhibition of 5.31%. Cc1ccc(SCc2cc(=O)[nH]c(/N=C(\N)Nc3cccc4ccccc34)n2)cc1 showed an inhibition of 2.6%. CC1(C)CC(=O)C2=C(C1)NC1=C(C(=O)c3ccccc31)C2c1cccnc1 (configuration not stated) showed an inhibition of 11.2%. Work on CC1(C)CC(=O)C2=C(C1)NC1=C(C(=O)c3ccccc31)C2c1ccc(O)cc1 (configuration not stated) yielded an inhibition of 7.92%. CC1(C)CC(=O)C2=C(C1)NC1=C(C(=O)c3ccccc31)C2c1ccc(Cl)cc1 (configuration not stated) gave an inhibition of 44.9%. With CC1(C)CC(=O)C2=C(C1)NC1=C(C(=O)c3ccccc31)C2c1ccccc1 (configuration not stated) the inhibition was 14.8%. With Cc1ccc(C2C3=C(CC(C)(C)CC3=O)NC3=C2C(=O)c2ccccc23)cc1 (configuration not stated) the inhibition was 9.84%. With COc1cc(C2C3=C(CC(C)(C)CC3=O)NC3=C2C(=O)c2ccccc23)ccc1O (configuration not stated) the inhibition was 2.3%. In the case of CCN(CC)S(=O)(=O)c1cccc(C(=O)N/N=C2\CCCC(=O)C2)c1, the inhibition is reported as -9.95%. In the case of CCNc1nc(SCCOc2ccc(Br)cc2)nc(N(C)C)n1, the inhibition is reported as -0.8%. For Cc1nn(C)c(C)c1S(=O)(=O)N1CCC(C(=O)NCCC2=CCCCC2)CC1, the inhibition was -9.44%. Work on Cc1ccc(C)c(-c2cc(C(=O)Nc3cccc(C(=O)O)c3)c3ccccc3n2)c1 yielded an inhibition of 2.58%. In the case of COc1ccc(/C=C/C2=NN(Cc3ccccc3)C(=O)CC2)cc1, the inhibition is reported as -0.13%. Work on Cc1cc(N2CCN(C)CC2)nc(-c2ccccc2O)n1 yielded an inhibition of -1.49%. In the case of CC(C)C(=O)Nc1cccc(-c2nc3ccccc3c(=O)o2)c1, the inhibition is reported as 0.23%. With COc1ccc(-c2nc3ccccc3c(=O)o2)cc1OC the inhibition was 12.4%. In the case of CCOc1ccc(-c2nc3ccccc3c(=O)o2)cc1, the inhibition is reported as 3.93%. O=C(Nc1ccc2nc(-c3ccccc3)oc2c1)c1ccco1 showed an inhibition of -2.22%. Cc1cccc(OCC(=O)Nc2cccc(-c3nnc(-c4ccccc4)o3)c2)c1C showed an inhibition of 3.74%. O=C(COc1ccccc1)Nc1cccc(-c2nnc(-c3ccccc3)o2)c1 showed an inhibition of 14.9%. Work on CCC(=O)Nc1ccc(-c2nnc(-c3ccccc3)o2)cc1 yielded an inhibition of 5.07%. Work on O=C(Nc1ccc(-c2nc3cc(Cl)ccc3c(=O)o2)cc1)c1ccco1 yielded an inhibition of 9.67%. Compound O=C1CC(c2ccc(Br)cc2)NC(c2ccc(Br)cc2)C1c1ccccc1 (configuration not stated) has an inhibition of 15.2%. Compound Nc1cc(-c2ccccc2)nn1S(=O)(=O)c1ccc(Br)cc1 has an inhibition of 12.3%. Compound COc1cc(SC)ccc1C(=O)Nc1ccc(C)cc1C has an inhibition of 2.28%. In the case of Cc1onc(-c2ccccc2)c1C(=O)N1CCN(C)CC1, the inhibition is reported as -7.83%. With Cc1cc(C(=O)N/N=C2\CC(=O)c3ccccc32)c(C)n1-c1ccccc1 the inhibition was -0.53%. COc1ccc(/C=N/NC(=O)CC2N=C(Cc3ccccc3)NNC2=O)cc1OC (configuration not stated) showed an inhibition of -1.24%. O=C(Oc1c(Cl)cc(Cl)c2ccccc12)N1CCCCC1 showed an inhibition of 11.7%. For NC(=O)CCC(NC(=O)c1ccc(Cl)cc1)C(=O)O (configuration not stated), the inhibition was 2.33%. For COc1ccc(NC(=O)CCN2C(=O)[C@@H]3[C@H](C2=O)[C@H]2C=C[C@@H]3C2)cc1, the inhibition was -1.56%. With COc1ccc(-c2nc3ccccc3c(=O)o2)cc1 the inhibition was 11.6%. In the case of CC(C)(C)C(=O)Nc1cccc(-c2nc3ccccc3c(=O)o2)c1, the inhibition is reported as 70.7%. Work on CCCC(=O)Nc1cccc(-c2nc3ccccc3o2)c1 yielded an inhibition of 5.23%. Work on O=C1C2C3C=CC(C3)C2C(=O)N1c1ccc(-c2nc3ccccc3o2)cc1 (configuration not stated) yielded an inhibition of 0.58%. Work on O=C(Nc1ccc(-c2nc3ccccc3o2)cc1)c1ccc(N2C(=O)C3C4C=CC(C4)C3C2=O)cc1 (configuration not stated) yielded an inhibition of 3.15%. In the case of CC(=O)Nc1cccc(-c2nc3ccccc3c(=O)o2)c1, the inhibition is reported as 9.37%. With COc1ccc(C2C(Oc3ccccc3)C(=O)N2c2ccc(C)c(C)c2)cc1OC (configuration not stated) the inhibition was 4.9%. Compound Fc1ccc(CNC(=S)NC2CCCC2)cc1 has an inhibition of 2.21%. In the case of CCc1cc(C(=O)OC)c(NC(=O)CC2SC(N)=NC2=O)s1 (configuration not stated), the inhibition is reported as 3.51%. CC(=O)N1CCN(c2ccc(N=Cc3c(O)n(-c4ccc(Cl)cc4)c(=O)[nH]c3=O)cc2)CC1 showed an inhibition of -7.57%. With COc1ccccc1CCc1nnc(CCC(=O)NC(C)Cc2cccc(C)n2)o1 (configuration not stated) the inhibition was -7.73%. COc1cc(/C=C2\SC(=N)N(c3ccc(F)cc3)C2=O)ccc1O gave an inhibition of 7.97%. Compound CCOc1cc(/C=C2\SC(=N)N(c3nonc3N)C2=O)ccc1OCCN1CCOCC1 has an inhibition of 4.53%. CCOc1cc(/C=C2\SC(=N)N(c3nonc3N)C2=O)ccc1OCC(N)=O showed an inhibition of 4%. COc1ccc(/C=C2\SC(=N)N(c3ccc(F)cc3)C2=O)cc1OC gave an inhibition of -3.05%. Work on CCN1C(c2ccccc2)=C(c2ccccc2)S/C1=C\C=C1/SC(=S)N(C)C1=O yielded an inhibition of 3.07%. With Cc1cccnc1-n1c(CN2C(=O)c3ccccc3C2=O)nc2ccccc2c1=O the inhibition was -3.32%. CCOC(=O)c1c(CSC(=N)N)n(C)c2cc(Br)c(OC(C)=O)cc12 gave an inhibition of 1.34%. Work on CCOC(=O)c1c(CSC(=N)N)n(-c2ccccc2)c2cc(Br)c(OC(C)=O)cc12 yielded an inhibition of -0.53%. O=C(CN=C1NS(=O)(=O)c2ccccc21)OCC(=O)c1cc(F)ccc1F showed an inhibition of -7.99%. For C1CCC(c2nn3c(-c4n[nH]c5c4CCC5)nnc3s2)CC1, the inhibition was 9.35%. Clc1ccccc1-c1nnc2sc(CCc3ccccc3)nn12 gave an inhibition of 5.64%. c1ccc(-c2nnc3sc(Cc4cccs4)nn23)cc1 gave an inhibition of 15.9%. With c1ccc(OCc2nn3c(-c4ccccn4)nnc3s2)cc1 the inhibition was -10.6%. c1ccc(OCc2nn3c(-c4ccncc4)nnc3s2)cc1 showed an inhibition of -8.19%. With c1coc(-c2nnc3sc(Cc4cccs4)nn23)c1 the inhibition was -0.74%. For c1ccc(CCc2nn3c(-c4ccncc4)nnc3s2)cc1, the inhibition was -0.85%. c1csc(Cc2nn3c(-c4ccncc4)nnc3s2)c1 gave an inhibition of -11.8%. Work on O=C(OCc1nc2ccccc2s1)c1cnccn1 yielded an inhibition of -4.85%. With O=C(c1ccc(=O)[nH]n1)N1CCc2ccccc2C1 the inhibition was 5.26%.
